# Measured values reported in the supplement of paper PMC4022240.
# ± gives the standard deviation.
# Tests used:
# Test in all cases: peptide microarray binding signal (635 nm), min-max normalized on array (fraction of array maximum); higher = stronger binding
# Conditions in all cases: peptide region: H2B 17-29
# [1] = biological target: T1, HaloTag-ATRX ADD domain (163-292)
# T1 chain: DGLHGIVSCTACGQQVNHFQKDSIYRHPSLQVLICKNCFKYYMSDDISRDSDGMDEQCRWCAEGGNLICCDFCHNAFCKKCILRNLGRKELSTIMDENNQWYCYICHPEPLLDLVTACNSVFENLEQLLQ
# Protocol: (§1)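 Histone 13-mer peptides were synthesized as cellulose conjugates with a C-terminal 20-atom PEG linker and printed in triplicate on nitrocellulose. The sequence given is the unmodified backbone; PTMs (Kme1/2/3, Kac, Sph/Tph, Rme/Rme2a/Rme2s, Rcit) are listed in the label and the 'peptide modifications' condition. Slides were probed at 4 °C for 1 h with biotin-labelled (HQ)5-HaloTag reader fusions (ATRX-ADD, ING2-PHD) then streptavidin-Alexa647, or with rabbit histone antibodies then anti-rabbit Alexa647. The mean 635 nm signal of the triplicate spots was scaled 0-1 between the lowest and highest values on each array.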
# [2] = biological target: HaloTag-ING2 PHD (mouse Ing2 200-280)
# Protocol: as §1
# [3] = biological target: anti-H3K4me3 antibody ab8580
# Protocol: as §1
# [4] = biological target: anti-H3K9me3 antibody ab8898
# Protocol: as §1
# [5] = peptide modifications: H2BK20ac H2BK23ac H2BK27ac, binder concentration: 1:2,000 dilution
# [6] = peptide modifications: H2BK20ac H2BK23ac H2BK27ac, binder concentration: 1:10,000 dilution
# [7] = peptide modifications: H2BK20ac H2BK23ac H2BK24ac H2BK27ac H2BK28ac, binder concentration: 1:2,000 dilution
# [8] = peptide modifications: H2BK20ac H2BK23ac H2BK24ac H2BK27ac H2BK28ac, binder concentration: 1:10,000 dilution
# [9] = peptide modifications: H2BK20ac H2BK23ac H2BK27ac H2BK28ac, binder concentration: 1:2,000 dilution
# [10] = peptide modifications: H2BK20ac H2BK23ac H2BK27ac H2BK28ac, binder concentration: 1:10,000 dilution
# [11] = peptide modifications: H2BK23ac H2BK24ac H2BK28ac, binder concentration: 1:2,000 dilution
# [12] = peptide modifications: H2BK23ac H2BK24ac H2BK28ac, binder concentration: 1:10,000 dilution
# [13] = peptide modifications: H2BK20ac H2BK27ac, binder concentration: 1:2,000 dilution
# [14] = peptide modifications: H2BK20ac H2BK27ac, binder concentration: 1:10,000 dilution
# [15] = peptide modifications: H2BK20ac H2BK24ac H2BK28ac, binder concentration: 1:2,000 dilution
# [16] = peptide modifications: H2BK20ac H2BK24ac H2BK28ac, binder concentration: 1:10,000 dilution
# [17] = peptide modifications: H2BK23ac H2BK24ac H2BK27ac, binder concentration: 1:2,000 dilution
# [18] = peptide modifications: H2BK23ac H2BK24ac H2BK27ac, binder concentration: 1:10,000 dilution
# [19] = peptide modifications: H2BK20ac H2BK23ac H2BK24ac H2BK27ac, binder concentration: 1:2,000 dilution
# [20] = peptide modifications: H2BK20ac H2BK23ac H2BK24ac H2BK27ac, binder concentration: 1:10,000 dilution
# [21] = peptide modifications: H2BK20ac, binder concentration: 1:2,000 dilution
# [22] = peptide modifications: H2BK20ac, binder concentration: 1:10,000 dilution
# [23] = peptide modifications: H2BK23ac H2BK24ac, binder concentration: 1:2,000 dilution
# [24] = peptide modifications: H2BK23ac H2BK24ac, binder concentration: 1:10,000 dilution
binder,measurement,setting,value
AVTKAQKKDGKKR [H2B 17-29 A V T Kac A Q Kac K D G Kac K R],peptide microarray binding signal,"[1]; peptide modifications: H2BK20ac H2BK23ac H2BK27ac, binder concentration: 50 nM",0.00646 ± 0.00075
same,peptide microarray binding signal,"[1]; peptide modifications: H2BK20ac H2BK23ac H2BK27ac, binder concentration: 500 nM",0.00214 ± 0.00028
same,peptide microarray binding signal,"[2]; peptide modifications: H2BK20ac H2BK23ac H2BK27ac, binder concentration: 10 nM",0.00585 ± 0.00024
same,peptide microarray binding signal,"[2]; peptide modifications: H2BK20ac H2BK23ac H2BK27ac, binder concentration: 100 nM",0.000992 ± 4.7e-05
same,peptide microarray binding signal,[3]; [5],0.000189 ± 5.4e-06
same,peptide microarray binding signal,[3]; [6],0.0016 ± 0.00014
same,peptide microarray binding signal,[4]; [5],0.000664 ± 5.2e-05
same,peptide microarray binding signal,[4]; [6],0.001211 ± 1.2e-05
AVTKAQKKDGKKR [H2B 17-29 A V T Kac A Q Kac Kac D G Kac Kac R],peptide microarray binding signal,"[1]; peptide modifications: H2BK20ac H2BK23ac H2BK24ac H2BK27ac H2BK28ac, binder concentration: 50 nM",0.00442 ± 0.00034
same,peptide microarray binding signal,"[1]; peptide modifications: H2BK20ac H2BK23ac H2BK24ac H2BK27ac H2BK28ac, binder concentration: 500 nM",0.01 ± 0.0008
same,peptide microarray binding signal,"[2]; peptide modifications: H2BK20ac H2BK23ac H2BK24ac H2BK27ac H2BK28ac, binder concentration: 10 nM",0.00871 ± 0.00071
same,peptide microarray binding signal,"[2]; peptide modifications: H2BK20ac H2BK23ac H2BK24ac H2BK27ac H2BK28ac, binder concentration: 100 nM",0.0154 ± 0.0025
same,peptide microarray binding signal,[3]; [7],0.00208 ± 0.00036
same,peptide microarray binding signal,[3]; [8],0.00257 ± 0.0004
same,peptide microarray binding signal,[4]; [7],0.000936 ± 3.8e-05
same,peptide microarray binding signal,[4]; [8],0.00236 ± 0.00011
AVTKAQKKDGKKR [H2B 17-29 A V T Kac A Q Kac K D G Kac Kac R],peptide microarray binding signal,"[1]; peptide modifications: H2BK20ac H2BK23ac H2BK27ac H2BK28ac, binder concentration: 50 nM",0.00414 ± 0.00019
same,peptide microarray binding signal,"[1]; peptide modifications: H2BK20ac H2BK23ac H2BK27ac H2BK28ac, binder concentration: 500 nM",0.00762 ± 0.00011
same,peptide microarray binding signal,"[2]; peptide modifications: H2BK20ac H2BK23ac H2BK27ac H2BK28ac, binder concentration: 10 nM",0.00913 ± 0.00015
same,peptide microarray binding signal,"[2]; peptide modifications: H2BK20ac H2BK23ac H2BK27ac H2BK28ac, binder concentration: 100 nM",0.0159 ± 0.00082
same,peptide microarray binding signal,[3]; [9],0.00168 ± 6.8e-05
same,peptide microarray binding signal,[3]; [10],0.0024 ± 4.3e-05
same,peptide microarray binding signal,[4]; [9],0.000861 ± 5.4e-05
same,peptide microarray binding signal,[4]; [10],0.000923 ± 9.6e-06
AVTKAQKKDGKKR [H2B 17-29 A V T K A Q Kac Kac D G K Kac R],peptide microarray binding signal,"[1]; peptide modifications: H2BK23ac H2BK24ac H2BK28ac, binder concentration: 50 nM",0.0036 ± 3.9e-05
same,peptide microarray binding signal,"[1]; peptide modifications: H2BK23ac H2BK24ac H2BK28ac, binder concentration: 500 nM",0.00652 ± 0.00023
same,peptide microarray binding signal,"[2]; peptide modifications: H2BK23ac H2BK24ac H2BK28ac, binder concentration: 10 nM",0.00561 ± 8.2e-05
same,peptide microarray binding signal,"[2]; peptide modifications: H2BK23ac H2BK24ac H2BK28ac, binder concentration: 100 nM",0.00822 ± 0.00014
same,peptide microarray binding signal,[3]; [11],0.00143 ± 0.00012
same,peptide microarray binding signal,[3]; [12],0.00217 ± 0.00011
same,peptide microarray binding signal,[4]; [11],0.000544 ± 2.3e-05
same,peptide microarray binding signal,[4]; [12],0.00098 ± 1.7e-05
AVTKAQKKDGKKR [H2B 17-29 A V T Kac A Q K K D G Kac K R],peptide microarray binding signal,"[1]; peptide modifications: H2BK20ac H2BK27ac, binder concentration: 50 nM",0.00332 ± 9.9e-05
same,peptide microarray binding signal,"[1]; peptide modifications: H2BK20ac H2BK27ac, binder concentration: 500 nM",0.00976 ± 0.00025
same,peptide microarray binding signal,"[2]; peptide modifications: H2BK20ac H2BK27ac, binder concentration: 10 nM",0.00573 ± 0.0013
same,peptide microarray binding signal,"[2]; peptide modifications: H2BK20ac H2BK27ac, binder concentration: 100 nM",0.00397 ± 0.00018
same,peptide microarray binding signal,[3]; [13],0.00349 ± 0.00028
same,peptide microarray binding signal,[3]; [14],0.000856 ± 8.9e-06
same,peptide microarray binding signal,[4]; [13],0.000755 ± 1.7e-05
same,peptide microarray binding signal,[4]; [14],0.000461 ± 8.7e-06
AVTKAQKKDGKKR [H2B 17-29 A V T Kac A Q K Kac D G K Kac R],peptide microarray binding signal,"[1]; peptide modifications: H2BK20ac H2BK24ac H2BK28ac, binder concentration: 50 nM",0.00815 ± 0.00023
same,peptide microarray binding signal,"[1]; peptide modifications: H2BK20ac H2BK24ac H2BK28ac, binder concentration: 500 nM",0.00795 ± 0.00026
same,peptide microarray binding signal,"[2]; peptide modifications: H2BK20ac H2BK24ac H2BK28ac, binder concentration: 10 nM",0.00853 ± 0.00032
same,peptide microarray binding signal,"[2]; peptide modifications: H2BK20ac H2BK24ac H2BK28ac, binder concentration: 100 nM",0.0068 ± 0.00034
same,peptide microarray binding signal,[3]; [15],0.00196 ± 0.00041
same,peptide microarray binding signal,[3]; [16],0.002054 ± 1.9e-05
same,peptide microarray binding signal,[4]; [15],0.0013 ± 0.00012
same,peptide microarray binding signal,[4]; [16],0.001614 ± 1.6e-05
AVTKAQKKDGKKR [H2B 17-29 A V T K A Q Kac Kac D G Kac K R],peptide microarray binding signal,"[1]; peptide modifications: H2BK23ac H2BK24ac H2BK27ac, binder concentration: 50 nM",0.00329 ± 7.2e-05
same,peptide microarray binding signal,"[1]; peptide modifications: H2BK23ac H2BK24ac H2BK27ac, binder concentration: 500 nM",0.00362 ± 0.00012
same,peptide microarray binding signal,"[2]; peptide modifications: H2BK23ac H2BK24ac H2BK27ac, binder concentration: 10 nM",0.00406 ± 5.6e-05
same,peptide microarray binding signal,"[2]; peptide modifications: H2BK23ac H2BK24ac H2BK27ac, binder concentration: 100 nM",0.004039 ± 3.4e-05
same,peptide microarray binding signal,[3]; [17],0.00068 ± 1.9e-05
same,peptide microarray binding signal,[3]; [18],0.0012 ± 5.2e-05
same,peptide microarray binding signal,[4]; [17],0.000453 ± 1.3e-05
same,peptide microarray binding signal,[4]; [18],0.000519 ± 5.6e-06
AVTKAQKKDGKKR [H2B 17-29 A V T Kac A Q Kac Kac D G Kac K R],peptide microarray binding signal,"[1]; peptide modifications: H2BK20ac H2BK23ac H2BK24ac H2BK27ac, binder concentration: 50 nM",0.00357 ± 0.00035
same,peptide microarray binding signal,"[1]; peptide modifications: H2BK20ac H2BK23ac H2BK24ac H2BK27ac, binder concentration: 500 nM",0.00643 ± 0.00011
same,peptide microarray binding signal,"[2]; peptide modifications: H2BK20ac H2BK23ac H2BK24ac H2BK27ac, binder concentration: 10 nM",0.00579 ± 0.00026
same,peptide microarray binding signal,"[2]; peptide modifications: H2BK20ac H2BK23ac H2BK24ac H2BK27ac, binder concentration: 100 nM",0.00702 ± 0.00069
same,peptide microarray binding signal,[3]; [19],0.00136 ± 0.0002
same,peptide microarray binding signal,[3]; [20],0.00131 ± 2.6e-05
same,peptide microarray binding signal,[4]; [19],0.000982 ± 0.00011
same,peptide microarray binding signal,[4]; [20],0.0011 ± 2.2e-05
AVTKAQKKDGKKR [H2B 17-29 A V T Kac A Q K K D G K K R],peptide microarray binding signal,"[1]; peptide modifications: H2BK20ac, binder concentration: 50 nM",0.00492 ± 0.0007
same,peptide microarray binding signal,"[1]; peptide modifications: H2BK20ac, binder concentration: 500 nM",0.00962 ± 0.0042
same,peptide microarray binding signal,"[2]; peptide modifications: H2BK20ac, binder concentration: 10 nM",0.00448 ± 0.00039
same,peptide microarray binding signal,"[2]; peptide modifications: H2BK20ac, binder concentration: 100 nM",0.00829 ± 0.0016
same,peptide microarray binding signal,[3]; [21],0.000378 ± 2.7e-05
same,peptide microarray binding signal,[3]; [22],0.0012 ± 4.3e-05
same,peptide microarray binding signal,[4]; [21],0.000483 ± 1.2e-05
same,peptide microarray binding signal,[4]; [22],0.000807 ± 2.5e-05
AVTKAQKKDGKKR [H2B 17-29 A V T K A Q Kac Kac D G K K R],peptide microarray binding signal,"[1]; peptide modifications: H2BK23ac H2BK24ac, binder concentration: 50 nM",0.00605 ± 0.00096
same,peptide microarray binding signal,"[1]; peptide modifications: H2BK23ac H2BK24ac, binder concentration: 500 nM",0.00486 ± 0.0017
same,peptide microarray binding signal,"[2]; peptide modifications: H2BK23ac H2BK24ac, binder concentration: 10 nM",0.00543 ± 0.00017
same,peptide microarray binding signal,"[2]; peptide modifications: H2BK23ac H2BK24ac, binder concentration: 100 nM",0.00347 ± 0.00023
same,peptide microarray binding signal,[3]; [23],0.000566 ± 8.2e-05
same,peptide microarray binding signal,[3]; [24],0.00257 ± 0.00026
same,peptide microarray binding signal,[4]; [23],0.000951 ± 7.5e-05
same,peptide microarray binding signal,[4]; [24],0.00115 ± 4.1e-05
